Measurements from PubChem BioAssay (EPA / NIEHS).
Records with an inconclusive call do not appear. The source made the active and inactive calls. How the source made its calls, unless noted: active means hit-call score of the fitted dose curve at least 0.9, where 1 is the maximum; inactive means score below 0.9.

Key:
[1] = target: Aryl hydrocarbon receptor (Homo sapiens) (UniProt P35869); experiment: ATG_Ahr_CIS: Attagene CIS-FACTORIAL HepG2 Assay for human Aryl Hydrocarbon Receptor (Ahr) (AID 2282930); settings: HepG2 AhR cis-factorial reporter transcription; actives raise or lower the signal
Procedure, shortened: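 Endogenous factor activity is tracked through cis-promoter reporter units transfected into HepG2 cells. Transcript levels at 24 h are read by fluorescent RT-PCR and capillary electrophoresis, with activity in either direction scored relative to DMSO.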

[2] = target: Hepatocyte nuclear factor 6 (Homo sapiens) (UniProt Q9UBC0); experiment: ATG_HNF6_CIS: Attagene CIS-FACTORIAL HepG2 Assay for human Hepatocyte Nuclear Factor 6 (HNF6) (AID 2282952); settings: HepG2 Attagene cis-factorial HNF6 reporter transcription; actives raise or lower the signal
Procedure, shortened: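 Reporter mRNA induction or loss in HepG2 after 24 h exposure; transient cis-MRTU transfection; fragments quantified by capillary electrophoresis; bidirectional analysis, DMSO as negative control.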

[3] = target: Transcription factor Sp1 (Homo sapiens) (UniProt P08047); experiment: ATG_Sp1_CIS: Attagene CIS-FACTORIAL HepG2 Assay for human Specificity Protein 1 (Sp1) (AID 2282961); settings: HepG2 Sp1 cis-reporter transcription, actives raise or lower the signal
Procedure, shortened: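 HepG2 cells transiently transfected with multiple reporter transcription units driven by cis-regulatory elements; Sp1-responsive reporter mRNA measured 24 h after dosing by RT-PCR and capillary electrophoresis fluorescence, fitted bidirectionally against DMSO baseline.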

[4] = ATG_SREBP_CIS: Attagene CIS-FACTORIAL HepG2 Assay for human Sterol Regulatory Element Binding (SREBP) (AID 2282962); settings: HepG2 Attagene cis-factorial SREBP reporter, mRNA; actives raise or lower the signal
Procedure, shortened: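 Transfected HepG2 (cis-regulated reporter library, endogenous TFs) → compound 24 h → total RNA → oligo(dT) RT → reporter-specific PCR → FAM primer extension, HpaI cut → CE fluorescence. Fit bidirectional vs DMSO.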

[5] = ATG_TA_CIS: Attagene CIS-FACTORIAL HepG2 Assay for human TA Basal Promoter (AID 2282964); settings: HepG2 Attagene CIS-factorial TA basal promoter reporter; actives raise or lower the signal
Procedure, shortened: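 HepG2 cells transiently transfected with multiple reporter units under cis promoter elements, reporting endogenous transcription factor activity; this endpoint tracks the TA basal promoter as background control. Reporter mRNA after 24 h dosing measured by RT-PCR/capillary electrophoresis; bidirectional fits versus DMSO.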

[6] = ATG_TCF_b_cat_CIS: Attagene CIS-FACTORIAL HepG2 Assay for human T-Cell-Factor with beta-catenin (TCF/b-cat) (AID 2282965); settings: HepG2 TCF/beta-catenin cis-reporter transcription, actives raise or lower the signal
Procedure, shortened: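 Cells of the HepG2 line carry transiently transfected reporter units whose promoters respond to endogenous factors. Twenty-four hours post-dosing, reporter mRNA induction is measured by fluorescent RT-PCR and capillary electrophoresis, with DMSO as baseline.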

[7] = ATG_TAL_CIS: Attagene CIS-FACTORIAL HepG2 Assay for human TAL Basal Promoter (AID 2282966); settings: HepG2 Attagene cis-factorial TAL promoter reporter; actives raise or lower the signal;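 further: background control endpoint measuring basal TAL promoter reporter mRNA not a specific factor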
Procedure, shortened: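 Readout: reporter mRNA, fluorescence by CE. System: HepG2, transient multi-reporter transfection, endogenous TF activity. Exposure: 24 h. Analysis: bidirectional, DMSO-normalized; background control.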

[8] = ATG_TGFb_CIS: Attagene CIS-FACTORIAL HepG2 Assay for human Transforming Growth Factor (TGF) (AID 2282967); settings: HepG2 Attagene CIS TGFb reporter, mRNA transcription; actives raise or lower the signal
Procedure, shortened: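 HepG2 cells transiently transfected with cis-promoter-driven multiple reporter units measure endogenous TF activity; reporter mRNA quantified at 24 h by RT-PCR, FAM labeling, HpaI digestion and capillary electrophoresis. Bidirectional fit vs DMSO.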

[9] = ATG_VDRE_CIS: Attagene CIS-FACTORIAL HepG2 Assay for human Vitamin D Receptor Element (VDRE) (AID 2282968); settings: HepG2 VDRE cis-reporter transcription, actives raise or lower the signal
Procedure, shortened: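 Transiently transfected HepG2 cells carrying cis-regulated reporter transcription units were exposed for 24 h. Reporter mRNA was measured by RT-PCR with fluorescent labelling and capillary electrophoresis, and fitted in both directions against DMSO.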

[10] = target: X-box-binding protein 1 (Homo sapiens) (UniProt P17861); experiment: ATG_Xbp1_CIS: Attagene CIS-FACTORIAL HepG2 Assay for human X-box Binding Protein 1 (XBP1) (AID 2282972); settings: HepG2 XBP1 cis-element reporter, Attagene multiplex; actives raise or lower the signal
Procedure, shortened: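 HepG2, transient MRTU transfection (cis-promoter driven), 24 h compound exposure. Total RNA → oligo(dT) RT → PCR → 6-FAM labeling → HpaI cut → CE. Bidirectional fit vs DMSO.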

[11] = target: Transcriptional activator Myb (Homo sapiens) (UniProt P10242); experiment: ATG_Myb_CIS: Attagene CIS-FACTORIAL HepG2 Assay for human Myeloblastosis (Myb) Proto-Oncogene Transcription Factor (AID 2282986); settings: HepG2 Attagene CIS-FACTORIAL Myb reporter transcription; actives raise or lower the signal
Procedure, shortened: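 HepG2 cells were transiently transfected with cis-regulated multiple reporter transcription units reflecting endogenous Myb activity, then exposed to compound for 24 hours. Reporter mRNA was measured by RT-PCR with capillary electrophoresis; bidirectional fitting versus DMSO baseline.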

[12] = target: Nuclear respiratory factor 1 (Homo sapiens) (UniProt Q16656); experiment: ATG_NRF1_CIS: Attagene CIS-FACTORIAL HepG2 Assay for human Nuclear Respiratory Factor 1 (NRF1) Orphan Gene (AID 2282987); settings: HepG2 NRF1 cis-element reporter, Attagene multiplex; actives raise or lower the signal
Procedure, shortened: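 HepG2 cells transiently transfected with multiple reporter transcription units under cis-regulatory promoter control, so endogenous transcription-factor activity is read. After 24 h compound exposure, reporter mRNA quantified by RT-PCR, fluorescent labelling, HpaI digestion and capillary electrophoresis; bidirectional fitting versus DMSO.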

[13] = ATG_NFI_CIS: Attagene CIS-FACTORIAL HepG2 Assay for human Nuclear Factor I (NFI) (AID 2282989); settings: HepG2 cis-regulatory reporter, NFI response element transcription; actives raise or lower the signal
Procedure, shortened: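 Endogenous TF activity in HepG2 cells transiently transfected with cis-element-driven multiplexed reporter units, read 24 h after dosing. Reporter mRNA quantified by RT-PCR, 6-FAM labelling, HpaI digestion and capillary electrophoresis; bidirectional fit versus DMSO.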

[14] = ATG_NF_kB_CIS: Attagene CIS-FACTORIAL HepG2 Assay for human Nuclear Factor Kappa B (NF-kB) (AID 2282991); settings: HepG2 Attagene cis-factorial NF-kB reporter mRNA; actives raise or lower the signal
Procedure, shortened: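 HepG2 cells transiently transfected with multiplexed cis-element reporter units measuring endogenous transcription factor activity; reporter mRNA read 24 h after dosing by RT-PCR, fluorescent labelling, HpaI digestion and capillary electrophoresis. Bidirectional fit against DMSO baseline.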

[15] = ATG_Oct_MLP_CIS: Attagene CIS-FACTORIAL HepG2 Assay for human Octamer-Binding Transcription Factor (Oct) (AID 2282993); settings: HepG2 Attagene cis-factorial Oct reporter, mRNA; actives raise or lower the signal
Procedure, shortened: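 HepG2 cells transiently transfected with cis-element-driven reporter transcription units (endogenous TF activity); 24 h compound exposure. Reporter mRNA quantified by RT-PCR, 6-FAM labelling, HpaI digestion and capillary electrophoresis; bidirectional fit versus DMSO baseline.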

[16] = target: Peroxisome proliferator-activated receptor gamma (Homo sapiens) (UniProt P37231); experiment: ATG_PPARg_TRANS: Attagene TRANS-FACTORIAL HepG2 Assay for human Peroxisome Proliferator-activated Receptor-gamma (PPARg) (AID 2283007; active means hit-call score of the fitted dose curve at least 0.9, where 1 is the maximum)
Procedure, shortened: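 HepG2 cells transiently transfected with multiplexed GAL4-UAS reporter units and exogenous chimeric NR-Gal4 proteins; reporter mRNA quantified after 24 h compound exposure by RT-PCR, fluorescent labelling, HpaI digestion and capillary electrophoresis; gain-of-signal fitted versus DMSO baseline.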

[17] = ATG_M_19_CIS: Attagene CIS-FACTORIAL HepG2 Assay for M19 Transcription Factor (Internal Marker) (AID 2282939); settings: HepG2 Attagene CIS-FACTORIAL M19 internal marker reporter; actives raise or lower the signal
Procedure, shortened: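 HepG2 cells transiently transfected with cis-regulated multiplexed reporter units, dosed 24 h. Reporter mRNA quantified by RT-PCR and capillary electrophoresis; internal background marker fitted bidirectionally versus DMSO.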

[18] = ATG_FoxO_CIS: Attagene CIS-FACTORIAL HepG2 Assay for human Forkhead box O (FoxO) (AID 2282943); settings: HepG2 Attagene cis-reporter, FoxO element, mRNA; actives raise or lower the signal
Procedure, shortened: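 Transfected HepG2 reporter cells exposed to test chemical for 24 h; reporter RNA measured by reverse transcription, PCR and fluorescent capillary electrophoresis; curves fitted for increases and decreases against DMSO.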

[19] = ATG_PBREM_CIS: Attagene CIS-FACTORIAL HepG2 Assay for human Phenobarbital-responsive Enhancer Module (PBREM) (AID 2282955); settings: HepG2 PBREM cis-reporter, Attagene multiplexed transcription; actives raise or lower the signal
Procedure, shortened: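 HepG2 cells transiently transfected with multiple cis-regulated reporter transcription units; endogenous factor activity at the PBREM element measured as reporter mRNA 24 h after dosing, via RT-PCR and capillary electrophoresis of fluorescent fragments; bidirectional fitting versus DMSO.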

[20] = target: Nuclear receptor subfamily 1 group I member 2 (Homo sapiens) (UniProt O75469); experiment: ATG_PXR_TRANS: Attagene TRANS-FACTORIAL HepG2 Assay for human Pregnane X Receptor (PXR) (AID 2283008; active means hit-call score of the fitted dose curve at least 0.9, where 1 is the maximum)
Procedure, shortened: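 Read-out is fluorescence of labelled reporter cDNA fragments separated by capillary electrophoresis after RT-PCR and HpaI digestion. Source: HepG2 cells carrying PXR-GAL4/UAS reporter constructs, treated 24 h; activity fitted upward relative to DMSO.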

Sequence of Hepatocyte nuclear factor 6 (Homo sapiens) (Q9UBC0 whole entry, looked up, the tested form may be a part): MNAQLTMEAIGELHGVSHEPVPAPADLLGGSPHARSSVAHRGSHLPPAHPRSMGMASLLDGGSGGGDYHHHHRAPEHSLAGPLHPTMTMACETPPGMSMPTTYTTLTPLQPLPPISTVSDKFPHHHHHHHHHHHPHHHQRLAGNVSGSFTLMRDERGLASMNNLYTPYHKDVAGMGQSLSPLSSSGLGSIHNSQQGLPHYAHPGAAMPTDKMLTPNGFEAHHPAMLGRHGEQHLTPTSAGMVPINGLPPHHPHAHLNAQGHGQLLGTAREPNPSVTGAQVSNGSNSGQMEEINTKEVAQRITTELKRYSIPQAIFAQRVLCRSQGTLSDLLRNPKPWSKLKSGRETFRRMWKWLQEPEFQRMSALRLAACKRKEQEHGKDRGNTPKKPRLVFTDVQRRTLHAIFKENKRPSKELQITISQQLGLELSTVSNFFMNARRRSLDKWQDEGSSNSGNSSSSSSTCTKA
Sequence of Nuclear respiratory factor 1 (Homo sapiens) (Q16656 whole entry, looked up): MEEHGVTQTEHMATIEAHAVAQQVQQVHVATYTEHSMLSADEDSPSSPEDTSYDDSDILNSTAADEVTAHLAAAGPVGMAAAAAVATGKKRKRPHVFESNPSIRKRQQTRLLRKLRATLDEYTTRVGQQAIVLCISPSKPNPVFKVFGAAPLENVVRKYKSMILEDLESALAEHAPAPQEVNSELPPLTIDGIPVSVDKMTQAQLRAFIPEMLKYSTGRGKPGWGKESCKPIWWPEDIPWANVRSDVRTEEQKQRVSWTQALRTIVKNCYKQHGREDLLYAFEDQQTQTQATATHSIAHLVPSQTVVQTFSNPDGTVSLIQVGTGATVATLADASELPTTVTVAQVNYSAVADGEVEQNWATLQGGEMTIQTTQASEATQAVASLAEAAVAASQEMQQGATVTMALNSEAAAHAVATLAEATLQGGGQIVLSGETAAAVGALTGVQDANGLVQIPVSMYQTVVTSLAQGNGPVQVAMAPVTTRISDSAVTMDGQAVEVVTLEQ
Sequence of Peroxisome proliferator-activated receptor gamma (Homo sapiens) (P37231 whole entry, looked up, the tested form may be a part): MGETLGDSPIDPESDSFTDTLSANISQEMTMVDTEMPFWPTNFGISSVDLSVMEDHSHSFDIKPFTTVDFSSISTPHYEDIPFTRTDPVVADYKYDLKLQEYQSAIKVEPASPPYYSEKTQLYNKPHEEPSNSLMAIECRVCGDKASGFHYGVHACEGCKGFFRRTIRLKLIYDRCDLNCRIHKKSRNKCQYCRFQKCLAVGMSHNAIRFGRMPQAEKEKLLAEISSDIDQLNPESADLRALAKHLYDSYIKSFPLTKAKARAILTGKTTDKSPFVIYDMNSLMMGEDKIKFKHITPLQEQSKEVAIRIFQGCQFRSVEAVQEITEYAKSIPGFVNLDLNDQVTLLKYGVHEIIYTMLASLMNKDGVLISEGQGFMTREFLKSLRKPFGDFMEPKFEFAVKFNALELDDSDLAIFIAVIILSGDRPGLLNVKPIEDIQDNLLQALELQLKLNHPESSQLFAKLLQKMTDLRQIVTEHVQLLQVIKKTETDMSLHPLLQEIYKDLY
Sequence of Transcription factor Sp1 (Homo sapiens) (P08047 whole entry, looked up): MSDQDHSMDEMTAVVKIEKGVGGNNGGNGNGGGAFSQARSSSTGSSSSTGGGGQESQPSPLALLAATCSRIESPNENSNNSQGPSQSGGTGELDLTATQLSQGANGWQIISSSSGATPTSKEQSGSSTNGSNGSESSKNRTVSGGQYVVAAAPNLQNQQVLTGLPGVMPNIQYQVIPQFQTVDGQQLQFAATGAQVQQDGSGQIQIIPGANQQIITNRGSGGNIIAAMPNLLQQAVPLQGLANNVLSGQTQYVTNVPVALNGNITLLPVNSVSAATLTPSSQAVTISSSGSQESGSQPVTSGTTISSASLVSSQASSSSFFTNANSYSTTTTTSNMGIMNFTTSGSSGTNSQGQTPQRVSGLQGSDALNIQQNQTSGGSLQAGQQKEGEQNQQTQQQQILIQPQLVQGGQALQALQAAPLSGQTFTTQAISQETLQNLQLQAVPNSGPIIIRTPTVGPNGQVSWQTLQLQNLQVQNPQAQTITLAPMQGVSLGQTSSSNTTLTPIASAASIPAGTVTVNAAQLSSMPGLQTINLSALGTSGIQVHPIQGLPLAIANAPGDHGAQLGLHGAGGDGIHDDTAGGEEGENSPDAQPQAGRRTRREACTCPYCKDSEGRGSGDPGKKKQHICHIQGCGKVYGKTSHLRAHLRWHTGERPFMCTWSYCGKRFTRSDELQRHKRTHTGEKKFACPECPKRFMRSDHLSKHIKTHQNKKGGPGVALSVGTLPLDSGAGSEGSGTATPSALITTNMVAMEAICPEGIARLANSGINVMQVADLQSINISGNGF
Sequence of Transcriptional activator Myb (Homo sapiens) (P10242 whole entry, looked up): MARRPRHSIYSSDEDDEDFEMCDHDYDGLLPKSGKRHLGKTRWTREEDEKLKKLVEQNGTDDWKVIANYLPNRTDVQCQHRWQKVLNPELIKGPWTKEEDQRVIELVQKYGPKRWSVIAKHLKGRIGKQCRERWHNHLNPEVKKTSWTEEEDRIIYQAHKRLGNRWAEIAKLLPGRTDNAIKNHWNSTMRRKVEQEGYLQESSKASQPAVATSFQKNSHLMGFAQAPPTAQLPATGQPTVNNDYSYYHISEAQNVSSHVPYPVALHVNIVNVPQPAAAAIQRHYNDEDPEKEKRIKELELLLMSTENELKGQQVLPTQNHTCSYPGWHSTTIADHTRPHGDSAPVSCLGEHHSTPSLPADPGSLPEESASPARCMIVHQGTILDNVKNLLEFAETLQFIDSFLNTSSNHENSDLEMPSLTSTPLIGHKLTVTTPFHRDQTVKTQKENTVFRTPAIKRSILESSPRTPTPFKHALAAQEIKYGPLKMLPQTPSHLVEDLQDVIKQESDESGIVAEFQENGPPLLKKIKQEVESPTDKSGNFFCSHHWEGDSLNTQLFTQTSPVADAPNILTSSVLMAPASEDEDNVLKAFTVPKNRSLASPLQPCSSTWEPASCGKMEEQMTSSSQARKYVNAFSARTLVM
Sequence of Aryl hydrocarbon receptor (Homo sapiens) (P35869 whole entry, looked up): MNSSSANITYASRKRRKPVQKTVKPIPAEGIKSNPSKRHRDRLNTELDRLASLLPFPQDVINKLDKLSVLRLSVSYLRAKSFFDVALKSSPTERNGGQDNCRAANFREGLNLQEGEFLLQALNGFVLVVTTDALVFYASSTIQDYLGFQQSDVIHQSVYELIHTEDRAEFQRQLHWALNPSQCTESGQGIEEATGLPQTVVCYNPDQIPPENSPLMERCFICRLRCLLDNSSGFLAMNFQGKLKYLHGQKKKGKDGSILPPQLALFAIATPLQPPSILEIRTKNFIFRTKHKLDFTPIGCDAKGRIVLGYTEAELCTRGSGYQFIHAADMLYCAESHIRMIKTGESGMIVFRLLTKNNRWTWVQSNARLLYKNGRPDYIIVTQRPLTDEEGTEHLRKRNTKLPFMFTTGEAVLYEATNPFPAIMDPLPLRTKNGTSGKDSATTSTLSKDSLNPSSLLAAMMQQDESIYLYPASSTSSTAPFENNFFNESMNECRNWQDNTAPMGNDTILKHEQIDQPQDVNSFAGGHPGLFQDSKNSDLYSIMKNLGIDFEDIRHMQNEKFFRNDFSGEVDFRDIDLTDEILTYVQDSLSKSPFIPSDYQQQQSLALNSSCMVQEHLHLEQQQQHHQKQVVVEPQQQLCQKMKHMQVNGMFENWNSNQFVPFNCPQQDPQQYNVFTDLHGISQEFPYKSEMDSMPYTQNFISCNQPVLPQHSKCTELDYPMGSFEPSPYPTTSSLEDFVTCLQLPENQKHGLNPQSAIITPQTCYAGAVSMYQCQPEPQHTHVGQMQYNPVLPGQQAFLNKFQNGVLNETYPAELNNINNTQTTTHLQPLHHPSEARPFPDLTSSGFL
Sequence of Nuclear receptor subfamily 1 group I member 2 (Homo sapiens) (O75469 whole entry, looked up, the tested form may be a part): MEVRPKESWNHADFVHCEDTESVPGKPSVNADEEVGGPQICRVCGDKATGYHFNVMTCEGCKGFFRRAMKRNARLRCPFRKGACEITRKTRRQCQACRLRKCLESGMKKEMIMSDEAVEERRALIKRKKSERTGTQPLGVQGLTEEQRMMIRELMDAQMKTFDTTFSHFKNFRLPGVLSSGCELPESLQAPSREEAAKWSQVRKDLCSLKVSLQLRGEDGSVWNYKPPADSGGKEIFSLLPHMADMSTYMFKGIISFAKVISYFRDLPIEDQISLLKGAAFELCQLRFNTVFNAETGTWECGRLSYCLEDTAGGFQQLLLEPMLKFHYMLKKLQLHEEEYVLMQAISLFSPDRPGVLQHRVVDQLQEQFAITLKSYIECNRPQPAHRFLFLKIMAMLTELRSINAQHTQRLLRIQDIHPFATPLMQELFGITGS
Sequence of X-box-binding protein 1 (Homo sapiens) (P17861 whole entry, looked up): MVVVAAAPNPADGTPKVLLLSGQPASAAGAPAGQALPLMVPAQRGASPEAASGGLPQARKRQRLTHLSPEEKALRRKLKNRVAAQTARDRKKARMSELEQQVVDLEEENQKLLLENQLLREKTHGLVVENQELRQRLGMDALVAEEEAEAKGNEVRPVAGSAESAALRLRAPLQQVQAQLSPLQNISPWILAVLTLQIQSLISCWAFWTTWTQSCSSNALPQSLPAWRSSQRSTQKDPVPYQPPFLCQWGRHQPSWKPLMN

CCOC(=O)N(C)N=O
outcome [1]: inactive
outcome [2]: inactive
outcome [3]: inactive
outcome [4]: inactive
outcome [5]: inactive
outcome [6]: inactive
outcome [7]: inactive
outcome [8]: inactive
outcome [9]: inactive
outcome [10]: inactive
outcome [11]: inactive
outcome [12]: inactive
outcome [13]: inactive
outcome [14]: inactive
outcome [15]: inactive
outcome [16]: inactive

CCCC=NO
outcome [1]: inactive
outcome [17]: inactive
outcome [18]: inactive
outcome [2]: inactive
outcome [19]: inactive
outcome [3]: inactive
outcome [4]: inactive
outcome [5]: inactive
outcome [6]: inactive
outcome [7]: inactive
outcome [8]: inactive
outcome [9]: inactive
outcome [10]: inactive
outcome [11]: inactive
outcome [12]: inactive
outcome [13]: inactive
outcome [15]: inactive
outcome [16]: inactive
outcome [20]: inactive

C=CCN(CC=C)C(=O)C(Cl)Cl
outcome [1]: inactive
outcome [17]: inactive
outcome [18]: inactive
outcome [2]: inactive
outcome [19]: inactive
outcome [3]: inactive
outcome [4]: inactive
outcome [5]: inactive
outcome [6]: inactive
outcome [7]: inactive
outcome [8]: inactive
outcome [9]: inactive
outcome [11]: inactive
outcome [12]: inactive
outcome [13]: inactive
outcome [14]: inactive
outcome [15]: inactive
outcome [16]: inactive
outcome [20]: inactive

O=c1c2ccccc2c(=O)c2c1cc(Cl)c1[nH]c3c([nH]c12)c(Cl)cc1c(=O)c2ccccc2c(=O)c13
AC50 [1]: 33.6 µM (active)
outcome [18]: inactive
outcome [2]: inactive
outcome [19]: inactive
outcome [3]: inactive
outcome [4]: inactive
outcome [5]: inactive
outcome [6]: inactive
outcome [7]: inactive
outcome [8]: inactive
outcome [9]: inactive
outcome [11]: inactive
outcome [12]: inactive
outcome [13]: inactive
outcome [15]: inactive
AC50 [16]: 40.5 µM (active)
AC50 [20]: 10.1 µM (active)

COc1ncc(F)c2nc(S(=O)(=O)Nc3c(F)cccc3F)nn12
outcome [1]: inactive
outcome [18]: inactive
outcome [2]: inactive
outcome [19]: inactive
outcome [3]: inactive
outcome [4]: inactive
outcome [5]: inactive
outcome [6]: inactive
outcome [7]: inactive
outcome [8]: inactive
outcome [10]: inactive
outcome [11]: inactive
outcome [12]: inactive
outcome [13]: inactive
outcome [14]: inactive
outcome [15]: inactive
outcome [20]: inactive

SCc1ccco1
outcome [1]: inactive
outcome [17]: inactive
outcome [2]: inactive
outcome [19]: inactive
outcome [3]: inactive
outcome [4]: inactive
outcome [5]: inactive
outcome [6]: inactive
outcome [7]: inactive
outcome [8]: inactive
outcome [9]: inactive
outcome [10]: inactive
outcome [11]: inactive
outcome [12]: inactive
outcome [13]: inactive
outcome [14]: inactive
outcome [15]: inactive
AC50 [16]: 27.9 µM (active)
outcome [20]: inactive

Cc1ncc(C[n+]2csc(CCO)c2C)c(N)n1
outcome [1]: inactive
outcome [17]: inactive
outcome [2]: inactive
outcome [19]: inactive
outcome [3]: inactive
outcome [4]: inactive
outcome [5]: inactive
outcome [6]: inactive
outcome [7]: inactive
outcome [8]: inactive
outcome [9]: inactive
outcome [10]: inactive
outcome [11]: inactive
outcome [12]: inactive
outcome [13]: inactive
outcome [14]: inactive
outcome [15]: inactive
outcome [16]: inactive

CC(C)(Cl)Cl
outcome [1]: inactive
outcome [17]: inactive
outcome [2]: inactive
outcome [19]: inactive
outcome [3]: inactive
outcome [4]: inactive
outcome [5]: inactive
outcome [6]: inactive
outcome [7]: inactive
outcome [8]: inactive
outcome [9]: inactive
outcome [10]: inactive
outcome [11]: inactive
outcome [12]: inactive
outcome [13]: inactive
outcome [14]: inactive
outcome [15]: inactive
outcome [16]: inactive
outcome [20]: inactive

CC(C)[C@@H](C(=O)O[C@@H](C#N)c1cccc(Oc2ccccc2)c1)c1ccc(Cl)cc1
outcome [1]: inactive
outcome [18]: inactive
outcome [2]: inactive
outcome [19]: inactive
outcome [3]: inactive
outcome [4]: inactive
outcome [5]: inactive
outcome [6]: inactive
outcome [7]: inactive
outcome [8]: inactive
outcome [10]: inactive
outcome [11]: inactive
outcome [12]: inactive
outcome [13]: inactive
outcome [14]: inactive
outcome [15]: inactive
outcome [16]: inactive
AC50 [20]: 0.752 µM (active)
